# Test results reported in PubChem BioAssay (NCATS).
# Inconclusive results are not listed. The source made the active and inactive calls. Calls follow the shape of the dose curve; as a rule, active = well fitted cell-killing curve with a large enough effect; inconclusive = small, poorly fitted or top-dose-only effect, or effect the other way; inactive = flat fitted curve, though single readings scatter.
# Test system: CAOV3
# Test: Primary qHTS to identify gynecologic anti-cancer compounds using libraries of approved drugs and bioactive compounds (AID 1345084); also: nearly all actives have a fitted effect of over 55% in size
# Conditions: Gynecologic cancer cell panel viability, ATPlite luminescence, 48 h; series mostly up to 57.5 µM; activity change, negative = cytotoxicity: at the top concentration
# From the text: National Center for Advancing Translational Sciences [NCATS] Assay Overview: Chemotherapeutic drug responses vary from cancer to cancer and from patient to patient. These variations could be caused by a number of factors including patient genomic background, tumor mutations, tumor heterogeneity, and aspects of drug treatment. Chemotherapeutic drug resistance is also a common issue and can lead to ineffective treatment and patient death. Here we have profiled the cell killing effects of thousands of compounds to characterize the responses in three gynecological cancers, identify cancer-selective compounds, and understand the diversity of responses to these compounds from pan-cancer suppressors to single cell line selective compounds. In this assay, we screened a 7,914 compound drug library that included approved drug and bioactive compounds in six ovarian, three cervical, and […] placental cancer cell lines using the ATPlite assay for cell viability. […] The cervical cancer cell lines included HeLa, Ca Ski, and C-33 A. The placental cancer cell lines included JEG-3. HEK 293T cells were used as the control cell line to determine the selectivity index. ATPlite is a luminescence based assay reliant on the conversion of a luciferase substrate to light in the presence of ATP. As a cytotoxic compound will suppress growth and decrease the number of cells, the concentration of ATP will decrease, and less light signal will be detected in the well.
# Assay Protocol Summary: 1,000 cells in 4 uL of media were dispensed into white, solid bottom 1536-well plates using a Multidrop Combi (Thermo Scientific). The Assay plates were incubated for 16 hours at 37 C with 5% CO2 in assay plates, followed by the addition of 23 nL of DMSO or drug dissolved in DMSO. Each compound was assayed in five concentrations (0.092, 0.46, 2.3, 11.5, and 57.5 uM), using the automated Wako 1536 Pin Tool workstation and incubated at 37 C with 5% CO2 48 hours. 4 uL of ATPlite, the ATP monitoring reagent, was then added to the each well of the assay plates using the Multidrop Combi reagent dispenser followed by incubation for 15 minutes at room temperature. The resulting luminescence was measured using the ViewLux plate reader.
# % is scaled to controls: 0 for no effect and ±100 for the full control effect.
SMILES,"activity change, negative = cytotoxicity",outcome
CNC(C)(C)Cc1ccccc1,20.6% (inactive),
Clc1ccccc1N1CCNCC1,15.8% (inactive),
CC(Cc1ccccc1)NCCn1cnc2c1c(=O)n(C)c(=O)n2C (stereo not given),-1.41% [at 116 µM] (inactive),
CNCC(=O)c1ccc(O)c(O)c1,3.49% (inactive),
CN1C(=O)CCS(=O)(=O)C1c1ccc(Cl)cc1 (stereo not given),18.7% (inactive),
O=c1c(C2CC(c3ccc(-c4ccc(Br)cc4)cc3)Cc3ccccc32)c(O)sc2ccccc12 (stereo not given),-12% (inactive),
CC(C)(C)c1ccc(O)cc1,17.3% (inactive),
O=C(Nc1ccc(Br)cc1)c1cc(Br)cc(Br)c1O,-18% (inactive),
COc1cccc(C(=O)CCN[C@@H](C)[C@H](O)c2ccccc2)c1,-7.49% (inactive),
O=P1(N(CCCl)CCCl)NCCCO1 (stereo not given),-23.2% (inactive),
CCCOC(=O)c1cncn1C(C)c1ccccc1 (stereo not given),7.42% (inactive),
CCC(CC)(CNC(=O)CCCO)c1cccc(OC)c1,-1.39% (inactive),
CC(C)N(CCC(C(N)=O)(c1ccccc1)c1ccccn1)C(C)C (stereo not given),,inactive
COc1ccc2c(c1OC)C(=O)O[C@H]2[C@@H]1c2cc3c(cc2CCN1C)OCO3,1.77% (inactive),
O=c1oc2ccccc2c(O)c1Cc1c(O)c2ccccc2oc1=O,-17.2% (inactive),
O=C(O)c1ccc(=O)[nH]c1,2.06% (inactive),
CCOC(=O)CC(SP(=S)(OC)OC)C(=O)OCC (stereo not given),,inactive
CN1C(=O)NC(=O)C(C)(C2=CCCCC2)C1=O (stereo not given),11.8% (inactive),
CCN(CC)C(=O)[C@@H]1C=C2c3cccc4[nH]cc(c34)C[C@H]2N(C)C1,-15.3% [at 222 µM] (inactive),
C=C(C)[C@H]1CN[C@H](C(=O)O)[C@H]1CC(=O)O,11.8% (inactive),

SMILES,"activity change, negative = cytotoxicity",outcome
Nc1ccccc1C(=O)O,-2.89% (inactive),
Nc1nc(N)nc(NC2CC2)n1,-2.96% (inactive),
COP(=S)(OC)SCN1C(=O)c2ccccc2C1=O,-4.56% (inactive),
O=C1OC(c2ccc(O)c(S(=O)(=O)O)c2)(c2ccc(O)c(S(=O)(=O)O)c2)c2c(Br)c(Br)c(Br)c(Br)c21,8.3% (inactive),
CC(NC(C)(C)C)C(=O)c1cccc(Cl)c1 (stereo not given),,inactive
O=C(N/N=C/c1ccc([N+](=O)[O-])o1)c1cc([N+](=O)[O-])cc([N+](=O)[O-])c1O,1.21% (inactive),
CCC1(CC)C(=O)C=CNC1=O,-17.6% (inactive),
C[C@@H]1CC2=CC(=O)CC[C@@H]2[C@H]2CC[C@@]3(C)[C@@H](CC[C@]3(C)O)[C@@H]21,-21.6% (inactive),
CCN[C@@H](C)Cc1cccc(C(F)(F)F)c1,2.18% (inactive),
O=c1[nH]oc2c1CCNC2,17.1% (inactive),
CCc1cc2c(s1)-n1c(C)nnc1CN=C2c1ccccc1Cl,0% (inactive),
CCCCCCC(=O)CCCCCC/C=C/C[C@@H](O)[C@H](O)[C@@](N)(CO)C(=O)O,0% [at 25.3 µM] (inactive),
CC(C)(C)NCC(O)c1cc(Cl)c(N)c(C(F)(F)F)c1 (stereo not given),15.6% (inactive),
C[C@]12CC[C@@H]3c4ccc(OC(=O)N(CCCl)CCCl)cc4CC[C@H]3[C@@H]1CC[C@@H]2OP(=O)(O)O,-6.73% (inactive),
c1ccc(CN2CCNCC2)cc1,-12.1% [at 222 µM] (inactive),
C[C@]12CC[C@H]3[C@@H](CCC4=CC(=O)CC[C@@H]43)[C@@H]1CC[C@@H]2OC(=O)CCc1ccco1,3.19% (inactive),
C[C@]12CCC(=O)C=C1CC[C@@H]1[C@@H]2CC[C@@]2(C)[C@H]1CC[C@]2(C)O,-23.6% (inactive),
COc1cc(OC)c(OC)cc1C=O,-2.06% [at 116 µM] (inactive),
O=C1c2ccccc2C(=O)c2ccccc21,4.75% [at 25.3 µM] (inactive),
C[C@]12CCC(=O)C=C1CC[C@@H]1[C@H]3CC[C@](C)(O)[C@@]3(C)CC[C@@H]12,-12% [at 116 µM] (inactive),
